Assay outcomes as filed in PubChem BioAssay.
Abeta yeast res: compounds reversing amyloid beta toxicity in yeast. yeast expressing A-beta42, growth rescue, OD600, 48 h; response scale: 0% DMSO, 100% iron-clioquinol control. Potency, µM (doses to about 46.1 µM), most hits filed as activators. hit rate 0.063% among 410,000. AID 1347071; further: nearly all actives have a fitted effect of over 55% in size
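Growth rescue measured by 600 nm absorbance after 48 h yeast culture at 30 C with compound. Values normalized between DMSO and an equimolar ferric chloride plus clioquinol control.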
aSyn rescue: inhibitors of alpha-synuclein toxicity in yeast | Yeast expressing alpha-synuclein, growth rescue, BacTiter-Glo, 24 h | AID 652106 | hit rate 0.14% among 370,000 | Potency, µM (titrated, usually from 46.1 µM), for inactives: at the highest dose growth rescue (activation), most hits filed as activators; further: % of control where 0% means no effect; nearly all actives have a fitted effect of over 65% in size
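Readout is rescue of growth in alpha-synuclein-expressing yeast, so inhibitors of toxicity appear as activators. Growth after 24 hr at 30 deg C in galactose medium is quantified by luminescence.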
FUS yeast rescue: FUS proteinopathy suppression in yeast | S. cerevisiae FUS-expressing, growth rescue, OD600, 24 h | Potency, µM (top dose mostly 76.6 µM), usual class: activators | hit rate 0.24% among 390,000 | AID 1347120;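 further: plate controls were DMSO vehicle for no effect and reference control for full effect; nearly all actives have a fitted effect of over 55% in size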
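Restored growth of FUS-toxic S. cerevisiae, read as 600 nm absorbance after 24 h at 30C in galactose medium (starting OD 0.005). Controls CP55940 and DMSO.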
Glioma ERSR ind: inducers of ER stress response in human glioma cells | U87-MG GRP78 promoter luciferase reporter, 16 h | hit rate 0.02% among 420,000 | Potency, µM, without a hit: top-dose activation, usual class: activators | AID 602332; further: series mostly up to about 76 µM; % of control where 0% means no effect; nearly all actives have a fitted effect of over 35% in size
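Stably transfected U87-MG human glioma cells carrying a GRP78-based luminescent sensor were seeded at 1000 cells/well, pin-dosed with compounds and incubated 16 h. Luciferase reagent was then added, and end-point luminescence was read after 10 min at room temperature.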
MBNL1-CUG inh: MBNL1-poly(CUG) RNA binding inhibition. Q9NR56. TR-FRET MBNL1-His/biotin-(CUG)12 binding, 665/545 ratio. Potency, µM (series often up to 57.5 µM), for inactives: top-dose activity change, negative = inhibition, most hits filed as inhibitors. hit rate 0.036% among 280,000; active means well fitted inhibition curve with a large enough effect in the signal ratio, with a control signal flat, not every such curve was filed as active; inconclusive means small, poorly fitted or top-dose-only effect, or effect the other way, or a change in a side signal; inactive means no such curve, though single readings can be large or run the other way; the % refers to the signal ratio; further: on the % scale 0 is the no-effect control and ±100 the full control effect
Target sequence (Q9NR56 whole entry, looked up): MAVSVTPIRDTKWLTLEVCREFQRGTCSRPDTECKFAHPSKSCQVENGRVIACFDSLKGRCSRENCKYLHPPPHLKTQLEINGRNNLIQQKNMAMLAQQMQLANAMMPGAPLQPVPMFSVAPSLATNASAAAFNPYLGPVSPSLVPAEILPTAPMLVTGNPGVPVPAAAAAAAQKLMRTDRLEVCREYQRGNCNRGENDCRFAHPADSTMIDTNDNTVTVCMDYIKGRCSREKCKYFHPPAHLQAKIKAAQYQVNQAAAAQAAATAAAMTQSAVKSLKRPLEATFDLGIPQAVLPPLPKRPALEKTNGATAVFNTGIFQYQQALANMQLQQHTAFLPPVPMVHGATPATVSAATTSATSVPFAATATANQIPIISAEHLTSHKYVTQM
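His-tagged MBNL1 binding to biotinylated (CUG)12 RNA was measured by TR-FRET using terbium anti-His antibody (0.055 ng/ul final) and streptavidin-XL665 (5 nM final). Compounds were titrated 92 nM to 58 uM; 60 min at room temperature.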
TDP-43 yeast inh: TDP-43 toxicity inhibition in yeast; TDP-43 expressing yeast growth rescue, BacTiter-Glo, 24 h; Potency, µM (top dose mostly 46.1 µM), inactives show top-dose growth rescue (activation), actives largely listed as activators; hit rate 1.8% among 410,000; AID 652104; further: % of control where 0% means no effect; nearly all actives have a fitted effect of over 50% in size
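Galactose-induced TDP-43 yeast, OD600=0.02, compound pinned; 24 hr, 30 deg C; BacTiter-Glo luminescence for growth. Inhibitors of TDP-43 toxicity read as activators.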
An asterisk follows results filed as active; i = inactive; ? = inconclusive; . = not tested or not shown. Shown are actives, neighbours in structure and some others; about 2% of the full set was active somewhere. Unless noted, the call rests on the fitted dose curve; in most records, active means well fitted curve in the direction sought with a large enough effect; inconclusive means small, poorly fitted or top-dose-only effect, or another doubt; inactive means no such curve, though single readings can be large; an effect the other way counts as inactive or inconclusive. Potency means the concentration at half of the fitted maximal effect.

SMILES	Abeta yeast res	aSyn rescue	FUS yeast rescue	Glioma ERSR ind	MBNL1-CUG inh	TDP-43 yeast inh
CN1CC(c2ccccc2Cl)C2(COc3ccccc3C2=O)C12C(=O)Nc1ccccc12 (configuration not stated)	i	7%	i	-4%	4%	?
CC(C)Oc1ccc(F)cc1-c1cc(C(=O)N2CCc3ccccc3C2)[nH]n1	i	8%	?	1%	.	28µM*
COc1cc(O)c2c(c1)OC(c1ccc(O)cc1)CC2=O (configuration not stated)	i	8%	i	-2%	14%	13µM*
O=C1NC2CCCCN2C12CCN(CCCN1c3ccccc3CCc3ccc(Cl)cc31)CC2 (configuration not stated)	.	.	.	-5%	.	.
COc1ccccc1C1CN(Cc2cccn2-c2ncccn2)Cc2ccccc2O1 (configuration not stated)	.	.	.	-3%	.	.
Cn1cnc([N+](=O)[O-])c1Sc1ccc(Br)cc1	i	2%	i	8%	25%	?
CC(Oc1cccnc1[N+](=O)[O-])C(=O)Nc1ccc(F)cc1 (configuration not stated)	i	0%	i	-6%	.	?
Cc1ccccc1NC(=O)c1sc(Cl)nc1C	i	0%	i	-5%	-2%	?
Clc1cccc(CNc2ccn3nc(-c4cccc(Cl)c4)cc3n2)c1	?	25%	i	13%	.	11µM*
Cc1ccc2c(c1)C(c1ccc(F)cc1)N(C(=O)c1ccc(S(=O)(=O)N3CCCCC3)cc1)CC(=O)N2 (configuration not stated)	i	.	32µM*	-4%	.	-9%
CCC1CN(C(=O)Nc2ccc(C(=O)O)cc2)c2cc(Cl)ccc2O1 (configuration not stated)	i	.	i	-3%	.	13µM*
COc1cccc(NC(=O)CC2C(=O)OCCN2Cc2ccccc2)c1 (configuration not stated)	i	.	i	2%	.	?
Cc1[nH]c2c(Br)cccc2c1[C@H]1[C@@H](CC#N)C1(C)C	i	-21%	i	-3%	1%	22µM*
COc1ccc(C(=O)/C=C/c2ccccc2)cc1	.	.	.	6%	.	.
c1ccc(-c2nc(-n3ccnc3)nc(-n3ccnc3)n2)cc1	i	.	i	-5%	?	?
CC(C)C(=O)N1CCN(c2ccc([N+](=O)[O-])c(NC(C)c3ccccc3)c2)CC1 (configuration not stated)	i	-1%	?	-4%	.	20µM*
C=C1NN(C(C)C(=O)O)C(=O)N1c1ccc(OCc2ccccc2)cc1 (configuration not stated)	.	-1%	.	-1%	.	.
c1ccc(Nc2ncnc3sc4c(c23)CCC4)cc1	i	3%	i	-1%	3%	2%
O=C(c1ccc(Sc2cccc(Cl)c2)c([N+](=O)[O-])c1)N1CCN(c2ccccn2)CC1	5µM*	?	i	-6%	5%	22µM*
CC1=C(C(=O)N(C(C)C)C(C)C)CC(CC(=O)NCc2cccc3ccccc23)C(=O)N1Cc1ccc(F)cc1 (configuration not stated)	i	?	18µM*	-3%	.	-4%
O=C(Nc1ccc2ccccc2c1)c1nc(S(=O)(=O)Cc2ccccc2F)ncc1Cl	.	-44%	.	-9%	.	.
CCC/C(=C1/c2ccccc2C(=O)N1c1ccccc1)c1ccc2[nH]ccc2c1	i	-44%	i	-3%	.	14µM*
C=CCOC(=O)N[C@H](c1ccc2ccccc2c1)[C@H](C)/C=C/CC(=O)OC	.	.	i	.	.	.
CC(Oc1cccnc1[N+](=O)[O-])C(=O)Nc1cccc(Cl)c1 (configuration not stated)	i	-1%	i	-2%	.	16µM*
CC(C)(C)n1ncc2c(=O)n(Cc3cccc(Cl)c3Cl)cnc21	.	.	.	-3%	.	.
SMILES	Abeta yeast res	aSyn rescue	FUS yeast rescue	Glioma ERSR ind	MBNL1-CUG inh	TDP-43 yeast inh
CCCC1CC(C)(c2csc(Nc3ccc(OCC)cc3)n2)OC1=O (configuration not stated)	i	19%	i	6%	1%	18µM*
Cc1ccc(CC2(C)C(=O)Nc3c(Cl)ccc(Cl)c32)cc1 (configuration not stated)	i	18µM*	i	11%	.	0%
N#Cc1cn(CCOc2ccc(F)cc2)c2ccccc12	?	28%	i	4%	1%	20µM*
CC1(C(=O)Nc2ccc(F)cc2F)CCN1C(=O)Cc1ccccc1Cl (configuration not stated)	i	8%	i	-1%	.	0%
COc1ccc(NC(=O)c2ccco2)cc1NC(=O)c1cccc(OC(C)C)c1	i	1%	i	-3%	-8%	13µM*
O=C(OCCOCCOC(=O)Oc1ccccc1)Oc1ccccc1	i	7%	.	-2%	.	14µM*
COc1cc(OC)cc(-c2sc3ccc(OC)cc3c2C#CC(C)(C)O)c1	i	2%	?	-6%	.	11µM*
Cc1ccc2nc(SCC(=O)N3CCOc4ccc(CN5C[C@@H](C)O[C@@H](C)C5)cc4C3)[nH]c2c1	.	.	.	-2%	.	.
Cc1cccc(OCC(=O)Nc2cc(Cl)ccc2-n2cncn2)c1C	i	?	i	-1%	.	-8%
CCCn1c2ccccc2c2cnn(CC(=O)NCCOC)c(=O)c21	i	3.5µM*	i	-6%	-9%	-2%
CSc1nnc2ccc(-c3ccccn3)nn12	i	-5%	i	0%	?	17%
Fc1ccc2c(c1)C(c1ccc(N3CCOCC3)cc1)=NNC(c1cccs1)=N2	i	-10%	i	0%	3%	?
Cc1ccc(S(=O)(=O)CCC(=O)c2cccc([N+](=O)[O-])c2)cc1	i	-48%	i	-13%	?	18µM*
O=[N+]([O-])/C=C/c1cn(Cc2ccc(Cl)cc2)c2ccccc12	i	1%	i	-14%	.	4%
CCCCCN1CCCCC(NC(=O)CSc2ccccc2)C1=O (configuration not stated)	.	.	i	.	.	.
COc1ccc(OC)c(CCNC(=O)c2nn(C)c3c2CSc2ccccc2-3)c1	i	.	i	-4%	.	22µM*
Cc1sc2ccccc2[n+]1CC(=O)c1ccccc1	i	7%	?	3%	3%	11µM*
CN1/C(=C\C(=O)c2cccnc2)C(C)(C)c2ccccc21	i	12%	i	-2%	3%	3%
Cc1sc2nc(-c3ccccn3)[nH]c(=O)c2c1-c1ccccc1	i	?	i	3%	?	18µM*
O=C(O)CCc1ccc(-c2ccc(Cl)cc2)o1	i	-47%	i	5%	-2%	?
COc1ccc(CN2CCCC(c3nc(-c4ccncc4)ncc3-c3ccccc3)C2)cc1OC (configuration not stated)	.	.	.	-4%	.	.
CC1CCN(C(=O)C2CCN(S(=O)(=O)c3cc(Cl)ccc3Cl)CC2)CC1	?	3%	i	-4%	-7%	13µM*
COc1cc(C)ccc1S(=O)(=O)NC(=O)C1(C)CCN1C(=O)C1(c2ccc(Cl)cc2)CCC1 (configuration not stated)	i	-1%	i	-1%	.	28µM*
